# From PubChem BioAssay
# ClpP mod: qHTS Assay for Activators of ClpP. ATP-dependent Clp protease proteolytic subunit (Bacillus subtilis (strain 168)), P80244. purified B. subtilis ClpP, FRET peptide cleavage, 20 min. Potency, µM (series often up to 57.5 µM), without a hit: top-dose activity change, negative = active. 1.9% of 340,000 active. AID 651965, 2013; active means well fitted falling curve with a large enough effect; inconclusive means small, poorly fitted or top-dose-only effect; inactive means no such curve, though single readings can be large or run the other way; further: potency means the concentration at half of the fitted maximal effect; the source files actives as falling curves though it sought activators and does not explain the sign; nearly all actives have a fitted effect of over 65% in size
# Target sequence (P80244 whole entry, looked up): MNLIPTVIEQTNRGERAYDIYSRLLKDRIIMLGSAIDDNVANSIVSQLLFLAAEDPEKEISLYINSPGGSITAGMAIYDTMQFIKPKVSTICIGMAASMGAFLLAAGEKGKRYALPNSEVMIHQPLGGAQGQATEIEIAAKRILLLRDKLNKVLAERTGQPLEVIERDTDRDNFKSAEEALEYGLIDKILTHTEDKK
#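 FRET quenching reversal measured ClpP activation: 10 microg/mL B. subtilis ClpP at pH 8 with the FRET-FV decapeptide, read at 430 nm after 320 nm excitation. The 20-min minus 0-min signal was scaled between DMSO/no-enzyme wells and ADEP (5.8 microM final).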
# D3 ag: D3 dopamine receptor (human) agonism. P35462. D3R DiscoveRx beta-arrestin cells, luminescence, 90 min. max activation, %. 0.58% of 410,000 active; in the data active means max activation above about 30%; further: 0% is about no effect
#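 Agonist mode: compounds and dopamine controls were applied to plated cells for 90 min at 37 degrees C after an overnight attachment at 1500 cells/well. Luminescent read-out followed 30 - 60 minutes at room temperature with DiscoveRx detection reagent.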
# GLP1R cytotox: cytotoxicity in counter-screen for GLP-1R inverse agonists; HEK293 cAMP-luciferase reporter cells, luminescence, 24 h; Potency, µM (doses to about 38.3 µM), inactives show top-dose activity change, negative = inhibition, usual class: inhibitors; 0.13% of 410,000 active; AID 624418;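 further: loss of luciferase light is scored as toxicity; potency means the concentration at half of the fitted maximal effect; on the % scale 0 is the no-effect control and ±100 the full control effect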
#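 MLSMR compounds, 24 hr on cells at 37 deg C/5% CO2; luminescence after luciferase reagent (12 min RT). Inhibition counted as the undesired cytotoxic outcome.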
# D3 antag: blocks the human D3 dopamine receptor; D3R cells, DiscoveRx beta-arrestin luminescence, antagonist mode; hits give low values; max response, negative = inhibition, %; 2.5% of 360,000 active; in the data active means max response below about -50%; inconclusive means no clear call, values can overlap the other calls; further: on the % scale 0 is the no-effect control and ±100 the full control effect
#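 Cells expressing the human receptor were seeded at 1500 cells/well, incubated overnight at 37 degrees C in 5% CO2, then exposed to library compounds with dopamine controls for 90 minutes at 37 degrees C before luminescent detection.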
# GLP-1R inv ag: inverse agonists of human GLP-1 receptor | P43220 | HEK293 GLP-1R CRE-luciferase, luminescence, 24 h; GLP-1R form is constitutively active | Potency, µM (titrated, usually from 38.3 µM), without a hit: at the top dose activity change, negative = inhibition, most hits filed as inhibitors | 1.6% of 410,000 active | AID 624417; further: potency means the concentration at half of the fitted maximal effect; on the % scale 0 is the no-effect control and ±100 the full control effect; nearly all actives have a fitted effect of over 55% in size
# Target sequence (P43220 whole entry, looked up): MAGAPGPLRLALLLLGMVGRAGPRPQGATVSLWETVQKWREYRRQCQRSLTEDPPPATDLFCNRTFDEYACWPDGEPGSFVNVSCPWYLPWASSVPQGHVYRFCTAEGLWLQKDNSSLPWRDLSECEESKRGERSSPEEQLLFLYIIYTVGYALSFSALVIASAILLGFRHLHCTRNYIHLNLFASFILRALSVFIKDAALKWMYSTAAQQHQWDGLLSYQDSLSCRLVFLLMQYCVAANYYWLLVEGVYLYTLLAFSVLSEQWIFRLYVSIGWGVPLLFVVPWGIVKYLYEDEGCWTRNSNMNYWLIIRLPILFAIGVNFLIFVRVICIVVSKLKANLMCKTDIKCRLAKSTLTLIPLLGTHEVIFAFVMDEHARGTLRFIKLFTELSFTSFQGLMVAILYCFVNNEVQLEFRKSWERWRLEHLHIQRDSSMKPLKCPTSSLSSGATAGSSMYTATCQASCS
#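 Luminescence readout: a drop in cAMP-driven luciferase signal flags inverse agonism at a constitutively active GLP-1R stably expressed in HEK293. Compound exposure lasted 24 hr at 37 deg C, 5% CO2.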
# GLP-1R agonist: GLP-1 receptor (human) agonism | P43220 | HEK293 GLP-1R CRE-luciferase, luminescence, 4-6 h; cells express a hypersensitive GLP-1R form | Potency, µM (titrated, usually from 45.6 µM), for inactives: at the top dose activation, most hits filed as activators | 0.007% of 380,000 active; further: potency means the concentration at half of the fitted maximal effect; % of control where 0% means no effect
# * hit, by the source's call; ? = inconclusive; nt = no result given; ! = not active in a repeat; [ ] = another dose, or the depositor's remark. A selection: hits, their analogues and other compounds. The true share with any hit is near 5.7%. Unless noted, the call rests on the fitted dose curve; in most records, active means well fitted curve in the direction sought with a large enough effect; inconclusive means small, poorly fitted or top-dose-only effect, or another doubt; inactive means no such curve, though single readings can be large; an effect the other way counts as inactive or inconclusive.
SMILES,ClpP mod,D3 ag,GLP1R cytotox,D3 antag,GLP-1R inv ag,GLP-1R agonist
C[C@H]1COC(=O)[C@H](Cc2ccc(F)cc2)C/C=C\C[C@H](CC(=O)NCCO)C(=O)N1,2%,30*,5%,-18,25%,-8%
COc1ccc(OCC(=O)OC2CCN(C)CC2)cc1,16µM*,-2,-3%,22,2%,0%
CC(=O)N1CCN(c2ccc(NC(=O)c3ccc([N+](=O)[O-])cc3Cl)cc2)CC1,nt,0,2%,-5,33%,1%
Cc1cc(S(=O)(=O)Nc2ccc(C(=O)O)cc2)c(C)c(S(=O)(=O)c2ccc(Cl)cc2)c1,-4%,0,1%,nt,-15%,nt
COC(=O)c1cc(C)nc2c1c(=O)nc(SCc1ccccc1C)n2C1CC1,-3%,-13,4%,nt,-6%,nt
COc1ccc(Nc2nc3ccccc3n3nnnc23)cc1,315%,0,17%,-90*,-4%,9%
O=C(Cc1ccccc1)Nc1nnc(-c2cccs2)s1,20µM*,2,-7%,7,36%,0%
CC(OCC(O)CN(C)Cc1nc2ccccc2c(=O)[nH]1)c1ccc(Cl)cc1 (centres undefined),-4%,-2,-27%,-7,10µM*,23%
Cc1ccc(C(=S)N2CCN(Cc3ccccc3)CC2)cc1,nt,-26,0%,-71*,?,6%
O=C(C=P(c1ccccc1)(c1ccccc1)c1ccccc1)c1ccccc1-c1ccccc1C(=O)C=P(c1ccccc1)(c1ccccc1)c1ccccc1,-14%,-3,-4%,-89*,?,-11%
Cc1ccc(-n2c(=O)[nH]c3cc(C(=O)NC4CCN(Cc5ccccc5)CC4)ccc3c2=O)cc1,-6%,-7,4%,-93*,6%,-11%
Cc1ccc(-c2cc(N)n(Cc3ccc(Cl)cc3)n2)cc1,2%,4,-16%,7,11µM*,0%
CCOc1ccc(NC(=O)CSc2ncc(-c3ccc(F)cc3)n2Cc2ccco2)cc1,-1%,1,3%,1,?,9%
Cc1cn2c(=O)c(S(=O)(=O)Nc3ccc(F)cc3F)c(C)nc2s1,-3%,3,-4%,nt,1%,nt
Cn1c2ccccc2c2cnn(CC(=O)O)c(=O)c21,32µM*,1,11%,13,8%,-14%
CCOc1ccc(-c2n[nH]c(C)c2-c2ccccc2OC)c(O)c1,-1%,1,?,24,5µM*,5%
CN(C)/C=C1\Oc2ccc3ccccc3c2C1=O,nt,0,73%,-12,63%,2%
Cc1nn(-c2ccccc2)c(N2CCCC2)c1/C=N/NC(=S)Nc1cc(C(F)(F)F)ccc1Cl,28µM*,1,-2%[1.53 µM],0,?,-4%
CCc1ccc(C2c3c(oc4ccc(F)cc4c3=O)C(=O)N2c2nc(C)c(C(=O)OC)s2)cc1 (centres undefined),-10%,1,5%,nt,17%,nt
O=C(C(=O)N1CCN(c2cccc(Cl)c2)CC1)c1c[nH]c2ccccc12,1%,2,-22%,10,8.9µM*,-2%
COC(=O)Nc1ncc(CN2CCC(c3ccccc3)CC2)s1,0%,10,-25%,-54*,7%,-6%
O=C(Nc1ccc(F)cc1F)c1c(C(F)(F)F)ccnc1Oc1cccc(C(F)(F)F)c1,nt,0,11%,-58*,?,8%
COc1ccc(-c2coc3c(C(=O)N4CCN(C)CC4)cccc23)c(C)c1,2%,-17,-6%,-87*,-7%,12%
CNC1C(O)C(OC2C(N)CC(N)C(OC3OC(CN)=CCC3N)C2O)OCC1(C)O (centres undefined),nt,nt,nt,nt,nt,-1%
COc1ccc(NC(=O)NCCN2CCN(c3cccc(Cl)c3)CC2)cc1,-1%,-10,?,-58*,?,-4%
SMILES,ClpP mod,D3 ag,GLP1R cytotox,D3 antag,GLP-1R inv ag,GLP-1R agonist
Cc1cccc(-c2nc(Nc3cccc(O)c3)c3ccccc3n2)c1,-15%,-11,-13%,-21,6.3µM*,0%
CC1(C)N=C(N)N=C(N)N1c1ccc(OCC(=O)Nc2ccccc2)c(Cl)c1,-2%,-6,2%,-62*,?,3%
Cc1ccc(NC(=O)C2=C(O)c3ccccc3N(C)S2(=O)=O)cc1,-2%,-4,-5%,-1,?,-11%
Cc1ccc(-c2onc(C)c2C)cc1S(=O)(=O)N1CCCCC1,-2%,7,5%,nt,-24%,nt
COC(=O)c1ccc2nc(Nc3nc4ccc(F)cc4s3)sc2c1,18µM*,7,58%,6,-82%,-16%
C[C@]12CCC(=O)C=C1CC[C@@H]1[C@@H]2[C@@H](O)C[C@@]2(C)[C@H]1CC[C@]2(O)C(=O)COC(=O)CCC(=O)O,0%,-92,3%,-61*!,-10%,-3%
CCOC(=O)c1sc(N/N=C/c2cccc(C)c2)nc1C,?,-1,-11%,7,51%,0%
N#Cc1nc(-c2ccc(OCc3ccccc3)cc2)oc1N1CCC(C(N)=O)CC1,3.5µM*!,-1,20%,30,0%,-2%
O=C(NCc1ccccc1)c1onc(CSc2ccc(Cl)cc2)c1C(=O)NCC1CC1,-3%,-12,-20%,9,?,0%
COc1ccc(C(=O)N2CCCC(C)(C(=O)NS(=O)(=O)C3CC3)C2)cc1 (centres undefined),2%,-13,-5%,-53*,1%,-4%
CSc1nnc(NC(=O)c2nc(S(=O)(=O)Cc3cccc(C)c3)ncc2Cl)s1,nt,-2,-1%,-54*,?,-5%
Cc1[nH]c(-c2ccc(F)cc2)cc1C(=O)N1CCN(c2cccc(Cl)c2)CC1,nt,4,?,?,5µM*,6%
FC(F)(F)c1ccccc1Cc1c(-c2ccc(Cl)cc2)nc2ccc(Cl)cn12,?,3,-8%,26,?,14%
COc1ccc(CN2CCN(C(=O)CC(C)C)CC2)c(OC)c1OC,-1%,-9,0%,15,-2%,-7%
Cc1ccc(NC(=O)COC(=O)c2nn(C)cc2Cl)cc1,nt,0,-3%,-3,3%,20%
O=C(NCCc1ccccc1)c1c(O)c2ccccc2[nH]c1=O,nt,6,-7%,3,-2%,-7%
Cc1[nH]n(-c2ccccc2)c(=O)c1C(c1ccc(O)c([N+](=O)[O-])c1)c1c(C)[nH]n(-c2ccccc2)c1=O,-1%,-9,-3%,-91*,0%,-1%
CCC(C)C(=O)Nc1nc(C)c(-c2csc(Nc3cc(Cl)ccc3OC)n2)s1 (centres undefined),-8%,48*,2%,2,-24%,0%
CC(=O)Nc1cc(-c2ccccc2)ccc1O,4%,-2,-4%,33,2%,-1%
